The panel holds about 83,000 compounds, 20% with a hit somewhere; the sample as a whole holds those more often.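 Method: cells in 96-well plates; compound added at one concentration; 48 h incubation; percent growth measured; values under 10 scored active.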 Unmarked numbers belong to inactive results. Active and inactive are the calls of the source.
Key:
Test in all cases: NCI-60 one-dose screen, 48 h (100 = growth as untreated, 0 = no growth, -100 = all killed)
Settings in all cases: 10 µM unless noted
[1] = system: HCT-15 colon
[2] = system: HT29 colon
[3] = system: SNB-75 CNS
[4] = system: SNB-19 CNS
[5] = system: U251 CNS
[6] = system: PC-3 prostate
[7] = system: SK-MEL-5 melanoma
[8] = system: UACC-62 melanoma
[9] = system: LOX IMVI melanoma
[10] = system: SK-MEL-28 melanoma

SMILES | growth [1] | growth [2] | growth [3] [%] | growth [4] [%] | growth [5] | growth [6] | growth [7] | growth [8] | growth [9] | growth [10]
COc1ccc(C(=O)C(CN(C)C)c2ccccc2)cc1 (stereo not given) | -49.3% (active) | 19.1% | 25.1 | 91.2 | 31.6% | 52.4% | 43.7% | 33.8% | 10.3% | -44.9% (active)
Cn1c(=O)c2[nH]c(Cc3ccc4c(c3)OCO4)nc2n(C)c1=O | 93.8% | 120% | 95.3 | 101 | 110% | 86.1% | 108% | 98% | 99.5% | 106%
COc1ccc(-c2nn(-c3cccc(Cl)c3)cc2/C=C2\C(=N)N(c3ccccc3)N=C2N)cc1 | 44.5% | 57.4% | 81.6 | 83.5 | 66.3% | 39.6% | 34.8% | -3.26% (active) | 6.46% (active) | 32.8%
NS(=O)(=O)c1ccc(N2N=C(c3cccs3)CC2c2ccccc2O)cc1 (stereo not given) | 4.16% (active) | -25.6% (active) | 30.5 | 63.3 | 0.571% (active) | 8.13% (active) | -29.1% (active) | 24.2% | 13.5% | 27.3%
CCCCc1n(Cc2ccc3ccccc3n2)cc[n+]1Cc1ccc2ccccc2n1 | 87.8% | 5.9% (active) | 17.5 | 10.4 | 11.6% | 16.2% | -76.3% (active) | -6.58% (active) | -22.2% (active) | 16.1%
CCNC(=S)N(Cc1ccccc1)Cc1ccccc1 | 111% | 98.8% | 103 | 123 | 96.4% | 95.3% | 101% | 91.7% | 112% | 110%
O=[N+]([O-])c1cccc(N=C(Nc2cccc([N+](=O)[O-])c2)c2ccccc2)c1 | 68.3% | 47.5% | 84.2 | 92.4 | 82.6% | 51.6% | 70.5% | 70% | 97% | 96.3%
Cc1nc2ccc(Nc3nc(NCCN4CCOCC4)nc(Nc4ccc(F)cc4)n3)cc2n1Cc1ccccc1 | -0.585% (active) | -33.6% (active) | 50.6 | 78.7 | 28.7% | 71.5% | 14.2% | -24.8% (active) | 5.7% (active) | -67.2% (active)
O=C(Cc1ccc(Nc2ccnc(C(F)(F)F)c2)cc1)N/N=C/c1ccccc1O | 14.6% | 75.4% | 30.8 | 31.1 | 23.8% | 71.1% | 10.8% | 10.8% | 9.12% (active) | 106%
C#CC[C@@H]1C[C@]2(C)[C@H]3CC[C@@H]4[C@H]5C(C(=C)C)CC[C@]5(C(=O)NCCCCCCCCN)CC[C@@]4(C)[C@]3(C)CC[C@H]2C(C)(C)[C@H]1OC(C)=O (stereo not given in full) | 67.5% | 30.5% | 80.3 | 92.1 | 71.1% | 55.3% | 98% | 108% | 55% | 113%
CCCCn1c(-c2ccc(F)cc2)nc2cc(OC)c(OC)cc2c1=O | 105% | 107% | 98.8 | 97.6 | 105% | 102% | 89.8% | 81.8% | 98.3% | 97.5%
O=C(Nc1cccc(Cl)c1)Nc1cc(C(F)(F)F)ccc1Cl | 9.83% (active) | 4.03% (active) | 18.2 | 16.6 | 6.86% (active) | -3.53% (active) | 24.4% | -8.9% (active) | -11.8% (active) | 25.5%
O=C(O)c1cn(-c2ccccc2)nc1-c1ccc(O)cc1 | 98.4% | 94.7% | 86.1 | 97.4 | 96.4% | 91.2% | 106% | 90.8% | 91.7% | 101%
